Results filed as inconclusive are left out. Values without a mark were called inactive. The source made the active and inactive calls. Calls follow the shape of the dose curve; as a rule, active = well fitted cell-killing curve with a large enough effect in the repeat runs; inconclusive = weak or mixed curves, or effect the other way; inactive = no such curve, though single readings can be large or run the other way.
Assay: Caspase-3/7 induction in CHO-K1 cells by small molecules, qHTS cell viability counter screen (AID 1346979); also: nearly all actives have a fitted effect of over 35% in size
Conditions: CellTiter-Fluor fluorescence, 17 h; series mostly up to 92.4 µM; activity change, negative = cytotoxicity: at the top concentration
Description: National Center for Advancing Translational Sciences [NCATS]
NIH Chemical Genomics Center [NCGC]
U.S. Environmental Protection Agency [EPA]
National Institutes of Environmental Health Sciences [NIEHS]
National Toxicology Program [NTP]
U.S. Food and Drug Administration [FDA]
Apoptosis is a process of programmed cell death and plays a central role in the development of multicellular organisms. It is a highly regulated process and induces cell death by activating caspases, which are the members of cysteine aspartic acid-specific protease (caspase) family. Caspases involved in apoptosis are classified by their mechanism of action as initiator caspases (caspase-2, -8, -9 and -10) and executioner caspases (caspase-3, -6, and -7). Inhibition of apoptosis results in number of cancers, autoimmune diseases, inflammatory diseases and viral infection. To identify small molecule compounds that induce apoptosis, a homogeneous, luminescent Caspase-Glo 3/7 assay was used. Wild type CHO-K1 cells were used to screen Tox21 libraries for identifying caspase-3/7 activity inducers. Also cytotoxicity of the compounds was tested in parallel by measuring the cell viability using CellTiter-Fluor assay system in the same wells.
Tox21 Assay Protocol Summary:
CHO-K1 cells were dispensed at 1,500 per well in 5uL of culture medium into white solid bottom 1536-well plates (Corning Life Sciences, Corning, NY) using a Multidrop Combi (Thermo Scientific, Waltham, MA) dispenser. The assay plates were incubated at 37 C and 5% CO2 for 5hr, and then 23nL of compounds dissolved in DMSO and positive control were transferred using a Pintool station (Wako, San Diego, CA). The assay plates were incubated at 37C and 5% CO2 for 17hr. For cytotoxicity read, after 16hr incubation at 37C, 1uL CellTiter-Fluor reagent (Promega Corporation, Madison, WI) was added to each well of the assay plates using Flying Reagent Dispenser (FRD, Aurora Discovery, San Diego, CA). After 1hr incubation at 37C and 5% CO2, the fluorescence signal was quantified using a ViewLux plate reader (PerkinElmer, Shelton, CT).
% is scaled to controls: 0 for no effect and ±100 for the full control effect; potency is read from the fitted curve at half-maximal effect.

SMILES	activity change, negative = cytotoxicity	Potency
N#Cc1cc(NC(=O)C(=O)O)c(Cl)c(NC(=O)C(=O)O)c1	10.2% [at 42.5 µM]	–
COC(=O)c1ccc(C(=O)O)cc1	1.9%	–
O=C(c1ccccc1)c1cccc(O)c1	0.876%	–
C[C@@H]1NC(=O)[C@@H](N)CNC(=O)[C@H](C2CCNC(N)=N2)NC(=O)/C(=C/NC(N)=O)NC(=O)[C@H](CNC(=O)C[C@@H](N)CCCN)NC1=O (stereo not given in full)	9.26% [at 0.349 µM]	–
O=C(CCBr)N1CCN(C(=O)CCBr)CC1	-1.76% [at 42.5 µM]	–
CC/C=C\CCCCCCCCCCOC(C)=O	2.64%	–
C[C@@H](CN1CC(=O)NC(=O)C1)N1CC(=O)NC(=O)C1	6.48% [at 42.5 µM]	–
CCCC(=O)OC	5.42%	–
CC(C)(C)C(=O)CC(=O)C(C)(C)C	10.9%	–
Cc1ccc(N)nc1	4.62%	–
CC/C=C/CCCCCCCCCCOC(C)=O	7.65%	–
CN1CCN(C(=O)C2CCCCC2)CC1	-1.27% [at 42.5 µM]	–
Cc1nnc(C(=O)NC(C)(C)c2nc(C(=O)NCc3ccc(F)cc3)c(O)c(=O)n2C)o1	1.82% [at 42.5 µM]	–
CC(C)(C)c1ccc(N)cc1	-0.931%	–
CCN(CC)CC	0.552%	–
NNC(=O)CCCCC(=O)NN	-1.73%	–
CCN(CC)CC(=O)Oc1ccc(NC(C)=O)cc1	9.26% [at 42.5 µM]	–
COC(=O)N/N=C/c1c[n+]([O-])c2ccccc2[n+]1[O-]	3.02% [at 42.5 µM]	–
CC(CC(=O)Cl)CC(C)(C)C (stereo not given)	5.42%	–
O=C[C@@H](O)[C@H](O)[C@H](O)CO	6.39%	–

SMILES	activity change, negative = cytotoxicity	Potency
C=CCOC(=O)CCCCCCCC	-1.58%	–
CCOC(=O)COc1ccc2c(C)c(CCN(CC)CC)c(=O)oc2c1Cl	-0.959% [at 42.5 µM]	–
COC(=O)c1ccc(NC(C)=O)cc1OC	2.89% [at 42.5 µM]	–
O=Cc1ccccc1S(=O)(=O)O	4.4%	–
C/C(=N\O)c1ccc(OCC(=O)N2CCCCC2)cc1	1.04% [at 42.5 µM]	–
Cc1nc2ccc(Cl)cc2[nH]1	–	17.2 µM (active)
CC(C)c1cc(C(C)C)cc(C(C)C)c1	9.61%	–
COc1cc(C(=O)NC2CCCNC2)cc(OC)c1OC (stereo not given)	4.28% [at 42.5 µM]	–
CCCCCCC(O)CO (stereo not given)	8.42%	–
CCC(C)(C)C	-0.335%	–
CC(=O)c1ccc(O)c(C(N)=O)c1	11.3% [at 42.5 µM]	–
CCC(C)c1nccnc1OC (stereo not given)	9.61%	–
C/C=C/C(=O)CCCC	5.92%	–
CCCCCCCCOCCC#N	-1.63%	–
COc1ccc2cc(CCC(C)=O)ccc2c1	-0.361% [at 42.5 µM]	–
O=CN1CCCCC1	-1.39%	–
Cc1cc(N)no1	-2.18%	–
OCCC(F)(F)C(F)(F)C(F)(F)C(F)(F)C(F)(F)C(F)(F)F	4.99%	–
CC(=O)Nc1ccc(S(=O)(=O)Nc2cc(C)on2)cc1	13.4% [at 42.5 µM]	–
Nc1ccc(C(=O)NCC(=O)O)cc1	7.49% [at 42.5 µM]	–

Source: PubChem BioAssay (Tox21)
